# Experimental data: PubChem BioAssay (NCATS)
# Results filed as inconclusive are left out. Activity calls are given as the source filed them. Calls come from the whole dose curve; as a rule, active = well fitted cell-killing curve with a large enough effect; inconclusive = small, poorly fitted or top-dose-only effect; inactive = no such curve, though single readings can be large or run the other way.
# Experiment: qHTS of pediatric cancer cell lines to identify multiple opportunities for drug repurposing: Primary screen for Rh30 cells (AID 1347107); note: nearly all actives have a fitted effect of over 75% in size
# Conditions: Rh30 rhabdomyosarcoma viability, CellTiter-Glo luminescence, 48 h; series mostly up to 46 µM; activity change, negative = cytotoxic: at the top concentration
# Procedure, shortened: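 Cells (500-1,000/well) in growth media were settled 5 h at 37 degrees C, then given compounds for 48 h. Viability was read as CellTiter-Glo luminescence. Primary runs used MIPE at 11 points (0.78 nM-46 µM) and NPC at 8 points (0.59 nM-46 µM); follow-ups used 11 points.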
# % is set by controls: 0 for no effect and ±100 for the full control effect; potency is the fitted concentration of half-maximal effect.
Structure (SMILES),"activity change, negative = cytotoxic",Potency
O=c1[nH]c(=O)n([C@H]2CCCO2)cc1F,6.16% (inactive),–
Cc1cccn2c(=O)c(-c3nnn[nH]3)cnc12,10.2% [at 16.1 µM] (inactive),–
CCCCCCCCCCCCCCCC[N+](C)(C)CCN(Cc1ccc(OC)cc1)c1ncccn1,–,16.8 µM (active)
CCOc1ccc(NC(=O)CC(C)O)cc1 (stereo not given),0.619% (inactive),–
NC(CS)C(=O)O (stereo not given),24.3% (inactive),–
O=C(Nc1ccc(Oc2ccc(Cl)cc2)c(Cl)c1)c1cc(I)cc(I)c1O,9.74% (inactive),–
COc1ccc(OC)c(C(O)CNC(=O)CN)c1 (stereo not given),10.7% (inactive),–
COc1cccc(CCc2ccccc2OCC(CN(C)C)OC(=O)CCC(=O)O)c1 (stereo not given),5.08% (inactive),–
C[C@H](O)C(=O)Nc1c(I)c(C(=O)NC(CO)CO)c(I)c(C(=O)NC(CO)CO)c1I,30.3% (inactive),–
Cc1cc(N)c2cc(NC(=O)Nc3ccc4nc(C)cc(N)c4c3)ccc2n1,-4.91% (inactive),–
NC(=O)CC[C@@H]1NC(=O)[C@H](Cc2ccccc2)NC(=O)[C@H](Cc2ccc(O)cc2)NC(=O)CCSSC[C@@H](C(=O)N2CCC[C@H]2C(=O)N[C@@H](CCCN=C(N)N)C(=O)NCC(N)=O)NC(=O)[C@H](CC(N)=O)NC1=O,18.4% (inactive),–
C[C@H]1C[C@H]2[C@@H]3CCC4=CC(=O)C=C[C@]4(C)[C@@]3(Cl)[C@@H](O)C[C@]2(C)[C@@]1(O)C(=O)CO,16.4% (inactive),–
NCCCC[C@H](N[C@@H](CCc1ccccc1)C(=O)O)C(=O)N1CCC[C@H]1C(=O)O,20.6% (inactive),–
CCCCC(CC)CN=C(N)NC(N)=NCCCCCCN=C(N)NC(N)=NCC(CC)CCCC (stereo not given),–,18.8 µM (active)
CN1CCCC(CC2c3ccccc3Sc3ccccc32)C1 (stereo not given),13.7% (inactive),–
